Measured values: PubChem BioAssay (NCATS)
Results filed as inconclusive are left out. Entries that show only a call come without a potency. Activity calls are given as the source filed them. The call rests on the fitted dose curve; in most records, active means well fitted curve in the direction sought with a large enough effect; inconclusive means small, poorly fitted or top-dose-only effect, or another doubt; inactive means no such curve, though single readings can be large; an effect the other way counts as inactive or inconclusive.

Key:
[1] = COV-362 Cancer Cell Toxicity qHTS against the NCATS CANVASS Library (AID 1347352); conditions: COV-362 viability, CellTiter-Glo luminescence, 72 h; series mostly up to 38.3 µM
Procedure, shortened: (§1)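 1000 cells/well, 4 h pre-incubation 37 °C/5% CO2; 11-pnt titration; 72 h; CellTiter-Glo 15 min RT, luminescence.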

[2] = UWB1.289-WTBRCA1 Cancer Cell Toxicity qHTS against the NCATS CANVASS Library (AID 1347354); conditions: UWB1.289-WTBRCA1 viability, CellTiter-Glo luminescence, 72 h; series mostly up to 38.3 µM
Procedure, shortened: as §1

[3] = HPAF-II 24hr Apoptosis Induction qHTS against the NCATS CANVASS Library (AID 1347356); conditions: HPAF-II caspase-3/7 Caspase-Glo luminescence; series mostly up to 46.1 µM
Procedure, shortened: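 500 HPAF-II cells/well; compounds in 11-pnt qHTS; 24 h, 37 C/5% CO2; Caspase-Glo 3/7 added, 15 min RT dark; luminescence read. Doxorubicin control.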

[4] = HEK293 18hr Apoptosis Induction qHTS against the NCATS CANVASS Library (AID 1347357); conditions: HEK293 caspase-3/7 Caspase-Glo luminescence; series mostly up to 46.1 µM
Procedure, shortened: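 Luminescent caspase-3/7 signal is measured in HEK293 cells exposed for 18 hours to an 11-point concentration series; doxorubicin serves as the plate control.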

[5] = HPAF-II 12hr Apoptosis Induction qHTS against the NCATS CANVASS Library (AID 1347358); conditions: HPAF-II caspase-3/7 Caspase-Glo luminescence; series mostly up to 46.1 µM
Procedure, shortened: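 Caspase-Glo 3/7 luminescence (DEVD substrate) reports caspase activity in HPAF-II cells after 12 h compound treatment at 37 degrees C. Compounds were tested in an 11-point series. Doxorubicin served as control.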

[6] = HEK293 24hr Apoptosis Induction qHTS against the NCATS CANVASS Library (AID 1347359); conditions: HEK293 caspase-3/7 activation, Caspase-Glo luminescence; series mostly up to 46.1 µM
Procedure, shortened: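 HEK293 cells (500/well, DMEM + 10% FBS) were exposed to compounds in an 11-point series for 24 hours at 37 degrees C, then caspase-3/7 activity was read by Caspase-Glo DEVD luciferase luminescence after 15 min.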

[7] = HPAF-II 18hr Apoptosis Induction qHTS against the NCATS CANVASS Library (AID 1347360); conditions: HPAF-II caspase-3/7 luminescence; series mostly up to 46.1 µM
Procedure, shortened: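 Apoptosis was scored as caspase-3/7 activity in HPAF-II pancreatic cancer cells treated 18 hours with an 11-point concentration series.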

[8] = HEK293 12hr Apoptosis Induction qHTS against the NCATS CANVASS Library (AID 1347361); conditions: HEK293 caspase-3/7 Caspase-Glo luminescence; series mostly up to 46.1 µM
Procedure, shortened: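 Apoptosis in HEK293 was scored as caspase-3/7 luminescence following 12 h treatment with a compound concentration series in qHTS format.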

[9] = target: Luciferin 4-monooxygenase (Photinus pyralis) (UniProt P08659); experiment: Firefly luciferase counterscreen qHTS: Assay Interference Panel against the NCATS CANVASS Library (AID 1347363); conditions: purified firefly luciferase, luminescence inhibition, 5 min; series mostly up to 57.5 µM; further: potency means the concentration at half of the fitted maximal effect
Procedure, shortened: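 Purified P. pyralis luciferase was added to compounds (11-point series) preincubated 15 min at room temperature with substrate containing 0.013 mM D-luciferin and 0.013 mM ATP; luminescence was read after 5 min.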

[10] = KB-8-5-11 Cancer Cell Toxicity qHTS against the NCATS CANVASS Library (AID 1347364); conditions: KB-8-5-11 MDR cells viability, CellTiter-Glo, 72 h; series mostly up to 46.1 µM; further: nearly all actives have a fitted effect of over 75% in size
Procedure, shortened: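 CellTiter-Glo luminescence after 72 h exposure; 500 KB-8-5-11 cells/well, DMEM/10% FBS, 37C, 5% CO2; compounds in 11-pt qHTS. Follow-up confirmation included medium with 1uM tariquidar.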

[11] = KB-3-1 Cancer Cell Toxicity qHTS against the NCATS CANVASS Library (AID 1347366); conditions: KB-3-1 viability, CellTiter-Glo luminescence, 72 h; series mostly up to 46.1 µM; further: nearly all actives have a fitted effect of over 75% in size
Procedure, shortened: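 Seed KB-3-1 cells at 500/well in DMEM with 10% FBS, add compounds, incubate 72 hr at 37C and 5% CO2, then add CellTiter-Glo and read luminescence after 10 minutes.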

[12] = qHTS for ATAD5 Agonist screened against the NCATS CANVASS Library (AID 1347367); conditions: HEK293T ATAD5-luciferase reporter, luminescence, 16 h; series mostly up to 46.1 µM;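 further: luciferase reporter driven by ATAD5 which rises upon DNA damage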
Procedure, shortened: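 Step one plated reporter cells and let them acclimate 5hr. Step two pinned compounds with MMS as positive and 0.46% DMSO as negative control. After 16hr incubation, fluorescence viability then luminescence were read.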

[13] = MCF7 Cancer Cell Toxicity qHTS against the NCATS CANVASS Library (AID 1347369); conditions: MCF7 viability, ATP luminescence (CellTiter-Glo), 72 h; series mostly up to 46 µM
Procedure, shortened: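 Cytotoxicity is measured by ATP content: MCF7 cells at 500 per well receive an 11-point compound series and, after 72 hr at 37C, are lysed with CellTiterGlo for luminescence.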

[14] = A2780 Cisplatin Sensitive Ovarian Cancer Cell Toxicity qHTS against the NCATS CANVASS Library (AID 1347353); conditions: A2780 ovarian cancer viability, ATPLite luminescence, 72 h; series mostly up to 46.1 µM; further: nearly all actives have a fitted effect of over 60% in size
Procedure, shortened: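 750 cells/well, 4 h settle; 11-pt cpd titration; 72 h, 37 °C, 5% CO2; ATPLite 10 min RT; luminescence read.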

[15] = HEK-293 Cancer Cell Toxicity qHTS against the NCATS CANVASS Library (AID 1347355); conditions: HEK-293 viability, CellTiter-Glo luminescence, 72 h; series mostly up to 46.1 µM; further: nearly all actives have a fitted effect of over 65% in size
Procedure, shortened: as §1

[16] = test system: NAD(P)H diaphorase (Clostridium kluyveri); experiment: Diaphorse counterscreen qHTS: Assay Interference Panel against the NCATS CANVASS Library (AID 1347362); conditions: Diaphorase enzyme, resazurin to resorufin fluorescence; series mostly up to 57.5 µM
Procedure, shortened: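 Clostridium kluyveri diaphorase in PBS with 0.01% Tween-20 was preincubated 15 min at room temperature in the dark with compounds (11-point series). Resorufin fluorescence (ex 525/20, em 598/25) was read 5 min after adding resazurin/NADH.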

[17] = SDT Cancer Cell Toxicity qHTS against the NCATS CANVASS Library (AID 1347365); conditions: SDT dog glioma viability, ATP luminescence, 72 h; series mostly up to 46.1 µM;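 further: SDT canine glioma cells 500 per well in 1536 well plates; nearly all actives have a fitted effect of over 60% in size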
Procedure, shortened: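 Luminescent ATP read-out (CellTiterGlo) after 72 hr compound exposure of dog glioma SDT cells, 500 per well. Eleven-point titrations; bortezomib titration run alongside as control.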

[18] = G06 Cancer Cell Toxicity qHTS against the NCATS CANVASS Library (AID 1347368); conditions: G06 dog glioma cells, viability ATP luminescence, 72 h; series mostly up to 91.4 µM; further: nearly all actives have a fitted effect of over 60% in size
Procedure, shortened: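 ATP luminescence (CellTiterGlo) readout of cytotoxicity. Canine G06 glioma cells, 500/well, 72 hr incubation at 37C with compounds; bortezomib titration served as control.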

[19] = qHTS for ATAD5 Antagonist screened against the NCATS CANVASS Library (AID 1347370); conditions: HEK293T-ATAD5-luc, 5-FUrd stimulated, luminescence, 16 h; series mostly up to 46.1 µM;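 further: HEK293T cells carrying an ATAD5 luciferase reporter co-treated with 10 µM 5-fluorouridine; nearly all actives have a fitted effect of over 65% in size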
Procedure, shortened: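 HEK293T-ATAD5 luc reporter, 2000 cells/well; 5hr attach; cpd + 10 uM 5-FUrd; 16hr 37C, 5% CO2. Readouts: CellTiter-Fluor fluorescence (1hr), then Amplite luciferase luminescence (30min RT).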

[20] = J3T Cancer Cell Toxicity qHTS against the NCATS CANVASS Library (AID 1347371); conditions: J3T dog glioma viability, ATP luminescence, 72 h; series mostly up to 91.4 µM
Procedure, shortened: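 Dog glioma J3T, 500 cells/well; cpd 11-pt qHTS; 72 hr, 37C/5% CO2; CellTiterGlo ATP luminescence readout.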

Sequence of Luciferin 4-monooxygenase (Photinus pyralis) (P08659 whole entry, looked up): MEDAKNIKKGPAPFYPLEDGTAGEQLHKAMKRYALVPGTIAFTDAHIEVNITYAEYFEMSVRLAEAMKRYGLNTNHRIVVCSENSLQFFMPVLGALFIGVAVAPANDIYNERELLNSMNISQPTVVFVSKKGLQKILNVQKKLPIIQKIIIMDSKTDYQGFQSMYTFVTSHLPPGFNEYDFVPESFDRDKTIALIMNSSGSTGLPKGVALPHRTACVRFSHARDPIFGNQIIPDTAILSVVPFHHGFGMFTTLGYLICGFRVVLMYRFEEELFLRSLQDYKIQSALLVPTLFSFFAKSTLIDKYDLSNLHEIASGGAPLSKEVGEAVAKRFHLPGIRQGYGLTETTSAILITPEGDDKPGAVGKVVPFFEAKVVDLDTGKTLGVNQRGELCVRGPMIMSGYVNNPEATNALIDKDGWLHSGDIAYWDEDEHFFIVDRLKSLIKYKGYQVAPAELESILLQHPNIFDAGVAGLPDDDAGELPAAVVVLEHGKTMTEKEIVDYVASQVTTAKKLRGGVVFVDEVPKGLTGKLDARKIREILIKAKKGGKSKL

Compound | outcome [1] | outcome [2] | outcome [3] | outcome [4] | outcome [5] | outcome [6] | outcome [7] | outcome [8] | Potency [9] | outcome [10] | outcome [11] | outcome [12] | outcome [13] | outcome [14] | outcome [15] | outcome [16] | outcome [17] | outcome [18] | outcome [19] | outcome [20]
CC(=O)O[C@H]1C[C@@]2(C)[C@@H](CC[C@H]3[C@@]4(C)C=CC(=O)[C@@H](C)[C@@H]4[C@H](OC(C)=O)C(=O)[C@@]32C)/C1=C(\CCC=C(C)C)C(=O)O | inactive | inactive | inactive | inactive | inactive | inactive | inactive | inactive | inactive | inactive | inactive | inactive | inactive |  |  |  |  |  |  | 
CC(C)c1ccc2c(c1)CCC1[C@](C)(C(=O)O)CCC[C@]21C (stereo partly drawn) | inactive | inactive | inactive | inactive | inactive | inactive | inactive | inactive | inactive | inactive | inactive | inactive | inactive | inactive | inactive | inactive | inactive | inactive | inactive | inactive
C/C(=C\CC/C(C)=C/CC[C@]1(C)CCc2cc(O)cc(C)c2O1)CC/C=C(\C)C(=O)O | inactive | inactive | inactive | inactive | inactive | inactive | inactive | inactive | inactive | inactive | inactive | inactive | inactive |  | inactive |  | inactive | inactive | inactive | inactive
O=C(/C=C/C=C/c1ccc2c(c1)OCO2)N1CCCCC1 | inactive | inactive | inactive | inactive | inactive | inactive | inactive | inactive | 6.8 µM (active) |  | inactive | inactive | inactive |  |  | inactive | inactive | inactive | inactive | inactive
